# Data published in PubChem BioAssay (EPA / NIEHS).
# Inconclusive results are not listed. The source made the active and inactive calls. How the source made its calls: active means hit-call score of the fitted dose curve at least 0.9, where 1 is the maximum; inconclusive means response in the unintended direction; inactive means score below 0.9.
# Test: CCTE_Simmons_MITO_viability: CellTiter-Glo Viability Assessment for CCTE's HepG2 Seahorse XF Respirometric Screening Assay [post-hoc], Simmons Lab (AID 2284007);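 on AC50: cells exposed to chemical for 90 min before the ATP read; actives lower ATP signal relative to DMSO baseline meaning reduced viability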
# Outline: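 Post-hoc viability check on the HepG2 respirometry plates: luciferase-based ATP signal measured once, after 90 min compound exposure spanning 125 nM–100 uM final. Activity was referenced to DMSO as baseline.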
Structure (SMILES),outcome,AC50
O=[N+]([O-])c1ccc(O)cc1,inactive,
Nc1cccc2c(N)cccc12,inactive,
CCc1nn(C2CCCCC2)c2cc(C3(C#N)CCC(C(=O)O)CC3)ccc12 (configuration not stated),inactive,
NC(=O)N1C(=O)C(C(=O)c2cc(Cl)cs2)c2cc(F)c(Cl)cc21 (configuration not stated),,2.3 µM (active)
Oc1cc2ccccc2c2ccccc12,,6.92 µM (active)
OC1CCC(C2CCCCC2)CC1 (configuration not stated),inactive,
CCCCCCCCCCCCN1CCCC1=O,inactive,
CCCOC(=O)c1ccc(O)cc1,inactive,
O=C(O)Cc1cc(I)c(Oc2cc(I)c(O)c(I)c2)c(I)c1,inactive,
CC[C@H](c1ccc(O)cc1)[C@@H](CC)c1ccc(O)cc1,,12.6 µM (active)
NC(=O)N(O)[C@@H]1C=C[C@H](Oc2cccc(Oc3ccc(F)cc3)c2)C1,inactive,
Cc1cc(CCN2CCN(c3nsc4ccccc34)CC2)cc2c1NC(=O)CC2(C)C,,9.34 µM (active)
